# Experimental data as given in PubChem BioAssay.
# Experiment: compound effects on multiple myeloma cell viability – MM1S, calcein-AM fluorescence, 48 h, basal, profiling panel (AID 1165);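 note: viability of MM1S multiple myeloma cells under basal unstimulated conditions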
# Conditions: higher = more signal
# Note: test concentration not given here.
row,Compound,z-score
1,CCOC(=O)CCN1C(=O)[C@H]2[C@@H]3C(=CC[C@H]2C1=O)C(=O)[C@H]1O[C@H]1[C@H]3O,-3.19
2,COC(=O)[C@H](Cc1ccccc1)NC(=O)[C@@H](C)CO,-2.56
3,CC(CCC(=O)OC[C@H]1O[C@H](C#Cc2ccccc2)C=C[C@@H]1Oc1ccc(C)cc1)=NO[C@H](C)c1cn([C@@H]2COC[C@H]2O)nn1,-1.57
4,COC(=O)[C@H](C)NC(=O)CC=C[C@@H](C)[C@@H]1C=C[C@H](O)[C@@H](CO)O1,0.203
5,COc1ccc(O[C@H]2C=C[C@@H](c3ccccc3)O[C@@H]2CON=C(C)CCN2CCCc3nc(C)c(C)cc32)cc1,-2.13
6,COC(=O)[C@H](CCSC)NC(=O)CC=C[C@@H](C)CO,-1.12
7,CC(CCN1CCc2nc(-c3ccccc3)c(-c3ccccc3)cc2C1)=NO[C@@H](C)c1cc(-c2c(C)cc(C)cc2C)no1,-0.494
8,CCOC(=O)[C@H](CC(C)C)NC(=O)CCC1CC(OC(=O)NCc2ccc3c(c2)OCO3)CC2(CCCC(COC(=O)NCCc3ccc(Cl)cc3)O2)O1 (some centres undefined),-0.986
9,CN1CCc2nc(-c3ccccc3)c(-c3ccccc3)cc2C1,0.33
10,CC(C)CON=C1C[C@@H](O)[C@@H](O)[C@@H]2[C@@H]3C(=O)N([C@@H](C)c4ccccc4)C(=O)[C@@H]3CC[C@@H]12,-0.79
11,CC(CCC(=O)OC[C@H]1O[C@H](C#Cc2ccccc2)C=C[C@@H]1Oc1ccc(C)cc1)=NOC[C@@H](C)[C@H](OCc1ccccc1)C(C)C,-1.44
12,CC1(C)O[C@H]2OC([C@H](O)CON3C(=O)c4ccccc4C3=O)[C@H](O)[C@H]2O1 (some centres undefined),-0.963
13,C#CCCCON=C1C[C@@H](O)[C@@H](O)[C@@H]2[C@@H]3C(=O)N(CC)C(=O)[C@@H]3CC[C@H]12,0.489
14,CCCC[C@H]1CN2[C@@H](CC[C@@H](C)[C@@H]2c2ccc(Br)cc2)C(=O)O1,-0.256
15,C[C@@H]1CC[C@H]2C(=O)O[C@@H](CN=[N+]=[N-])CN2[C@H]1c1ccc(Br)cc1,-3.04
16,CCOC(=O)[C@H](CC(C)C)NC(=O)CCC1CC(OC(=O)NCc2ccc3c(c2)OCO3)CC2(CCCC(COC(=O)NCCc3ccccc3OC)O2)O1 (some centres undefined),-1.32
17,CCCNC(=O)OC[C@H]1O[C@H](CCON=C2C[C@@H](O)[C@@H](O)[C@@H]3[C@@H]4C(=O)N(CC)C(=O)[C@@H]4CC[C@@H]23)C=C[C@@H]1Oc1ccc(OC)cc1,-1.61
18,COCOc1ccc(Br)cc1C(=O)C=Cc1ccc2c(c1)OCO2,-3.48

# Experiment: calcein-AM signal in unstimulated myeloma cells – cell-based, calcein-AM fluorescence, 48 h, PK04 Diversity Set, profiling panel (AID 1166);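 note: cells grown under basal conditions without added stimulus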
# Conditions: RPMI8226 myeloma viability, higher = more signal
row,Compound,z-score
1,CO[C@H]1COC(=O)CCC[C@H](C)[C@H](OC)COC(=O)CC=C[C@@H]1C,-0.351
2,CCO[C@H](c1cc(OC)cc([N+](=O)[O-])c1OC)[C@H](C)[C@@H](OC)[C@H](C)C=CCC(=O)OC,0.824
3,O=C1[C@H]2[C@H]3[C@H](O)[C@H](O)CC(=NOC[C@@H](O)COCc4ccco4)[C@@H]3CC[C@H]2C(=O)N1Cc1ccccc1,0.693
4,COC(=O)CC=C[C@@H](C)[C@@H](C=NOC[C@@H](O)COCc1ccco1)OC,0.598
5,C[C@@H](c1ccccc1)N1C(=O)[C@H]2[C@H]3[C@H](O)[C@H](O)CC(=NNC(=O)OCc4ccccc4)[C@@H]3CC[C@H]2C1=O,-0.253
6,CCOC(=O)[C@H](Cc1ccccc1)NC(=O)CCC1CC(OC(=O)NCc2ccc3c(c2)OCO3)CC2(CCCC(COC(=O)NCCOC)O2)O1 (some centres undefined),-1.56
7,CCOC(=O)CCN1C(=O)[C@H]2[C@H]3[C@H](O)[C@H](O)CC(=NNC(=O)OCc4ccccc4)[C@H]3CC[C@H]2C1=O,-0.0554
8,COc1ccc(O[C@H]2C=C[C@@H](c3ccccc3)O[C@@H]2COC(=O)CCC(C)=NOC[C@@H](O)COCc2ccco2)cc1,0.107
9,CCCCOC(OCCCC)C(O)CSc1ccc2ccccc2c1 (centres undefined),-1.04
10,CC(C)CON=C1C[C@@H](O)[C@@H](O)[C@@H]2[C@@H]3C(=O)N(Cc4ccc5c(c4)OCO5)C(=O)[C@@H]3CC[C@@H]12,-0.51
11,COC(=O)[C@H](C)NC(=O)CCC1CC(OC(=O)NCCc2ccc(F)cc2)CC2(CCCC(COC(=O)NCCc3ccccc3OC)O2)O1 (some centres undefined),-0.285
12,CCN1C(=O)[C@H]2[C@@H]3C(=CC[C@H]2C1=O)C(=O)[C@H]1O[C@H]1[C@H]3O,-3.9
13,C[C@H]1CC[C@@H](C(=O)O)N[C@@H]1c1cccc(N2CCCC2=O)c1,-1.12
14,CCOC(=O)CCN1C(=O)[C@H]2[C@H]3[C@H](O)[C@H](O)CC(=NO[C@@H]4O[C@H](CO)[C@@H](O)[C@H](O)[C@H]4O)[C@H]3CC[C@H]2C1=O,-0.0451
15,O=C1C2=CC[C@H]3C(=O)N(Cc4ccccc4)C(=O)[C@H]3[C@H]2[C@H](O)[C@@H]2O[C@H]12,-3.83
16,CC(CCC(=O)OC[C@H]1O[C@H](C#Cc2ccccc2)C=C[C@@H]1Oc1ccc(C)cc1)=NO[C@@H](C)c1cc(-c2c(C)cc(C)cc2C)no1,-2.61
17,CO[C@@H]1[C@H](O)CO[C@H]1C=Cc1ccccc1,-0.664
18,COc1ccc(O[C@H]2C=C[C@@H](c3ccccc3)O[C@@H]2COC(=O)NCc2cccc3ccccc23)cc1,-0.0376

row,Compound,z-score
1,CCOC(=O)CCN1C(=O)[C@H]2[C@@H]3C(=CC[C@H]2C1=O)C(=O)[C@H]1O[C@H]1[C@H]3O,-3.72
2,COC(=O)[C@H](Cc1ccccc1)NC(=O)[C@@H](C)CO,-2.56
3,CC(CCC(=O)OC[C@H]1O[C@H](C#Cc2ccccc2)C=C[C@@H]1Oc1ccc(C)cc1)=NO[C@H](C)c1cn([C@@H]2COC[C@H]2O)nn1,-2
4,COC(=O)[C@H](C)NC(=O)CC=C[C@@H](C)[C@@H]1C=C[C@H](O)[C@@H](CO)O1,-0.859
5,COc1ccc(O[C@H]2C=C[C@@H](c3ccccc3)O[C@@H]2CON=C(C)CCN2CCCc3nc(C)c(C)cc32)cc1,-2.37
6,COC(=O)[C@H](CCSC)NC(=O)CC=C[C@@H](C)CO,-0.581
7,CC(CCN1CCc2nc(-c3ccccc3)c(-c3ccccc3)cc2C1)=NO[C@@H](C)c1cc(-c2c(C)cc(C)cc2C)no1,-1.25
8,CCOC(=O)[C@H](CC(C)C)NC(=O)CCC1CC(OC(=O)NCc2ccc3c(c2)OCO3)CC2(CCCC(COC(=O)NCCc3ccc(Cl)cc3)O2)O1 (some centres undefined),0.415
9,CN1CCc2nc(-c3ccccc3)c(-c3ccccc3)cc2C1,0.455
10,CC(C)CON=C1C[C@@H](O)[C@@H](O)[C@@H]2[C@@H]3C(=O)N([C@@H](C)c4ccccc4)C(=O)[C@@H]3CC[C@@H]12,0.336
11,CC(CCC(=O)OC[C@H]1O[C@H](C#Cc2ccccc2)C=C[C@@H]1Oc1ccc(C)cc1)=NOC[C@@H](C)[C@H](OCc1ccccc1)C(C)C,0.164
12,CC1(C)O[C@H]2OC([C@H](O)CON3C(=O)c4ccccc4C3=O)[C@H](O)[C@H]2O1 (some centres undefined),-0.486
13,C#CCCCON=C1C[C@@H](O)[C@@H](O)[C@@H]2[C@@H]3C(=O)N(CC)C(=O)[C@@H]3CC[C@H]12,0.516
14,CCCC[C@H]1CN2[C@@H](CC[C@@H](C)[C@@H]2c2ccc(Br)cc2)C(=O)O1,-0.238
15,C[C@@H]1CC[C@H]2C(=O)O[C@@H](CN=[N+]=[N-])CN2[C@H]1c1ccc(Br)cc1,-4.07
16,CCOC(=O)[C@H](CC(C)C)NC(=O)CCC1CC(OC(=O)NCc2ccc3c(c2)OCO3)CC2(CCCC(COC(=O)NCCc3ccccc3OC)O2)O1 (some centres undefined),-0.312
17,CCCNC(=O)OC[C@H]1O[C@H](CCON=C2C[C@@H](O)[C@@H](O)[C@@H]3[C@@H]4C(=O)N(CC)C(=O)[C@@H]4CC[C@@H]23)C=C[C@@H]1Oc1ccc(OC)cc1,0.141
18,COCOc1ccc(Br)cc1C(=O)C=Cc1ccc2c(c1)OCO2,-3.81
